Experimental data from PubChem BioAssay (EPA / NIEHS).
Records with an inconclusive call do not appear. Calls of active or inactive are those of the source. How the source made its calls, unless noted: active means hit-call score of the fitted dose curve at least 0.9, where 1 is the maximum; inactive means score below 0.9.

Tests used:
[1] = target: Estrogen receptor (Homo sapiens) (UniProt P03372); test: OT_ERa_GFPERaERE_0480: Odyssey Thera (OT) 8-hour HeLa Transcription Induction Assay for Estrogen Receptor (AID 2283381)
Estrogen receptor (Homo sapiens), sequence (P03372 whole entry, looked up): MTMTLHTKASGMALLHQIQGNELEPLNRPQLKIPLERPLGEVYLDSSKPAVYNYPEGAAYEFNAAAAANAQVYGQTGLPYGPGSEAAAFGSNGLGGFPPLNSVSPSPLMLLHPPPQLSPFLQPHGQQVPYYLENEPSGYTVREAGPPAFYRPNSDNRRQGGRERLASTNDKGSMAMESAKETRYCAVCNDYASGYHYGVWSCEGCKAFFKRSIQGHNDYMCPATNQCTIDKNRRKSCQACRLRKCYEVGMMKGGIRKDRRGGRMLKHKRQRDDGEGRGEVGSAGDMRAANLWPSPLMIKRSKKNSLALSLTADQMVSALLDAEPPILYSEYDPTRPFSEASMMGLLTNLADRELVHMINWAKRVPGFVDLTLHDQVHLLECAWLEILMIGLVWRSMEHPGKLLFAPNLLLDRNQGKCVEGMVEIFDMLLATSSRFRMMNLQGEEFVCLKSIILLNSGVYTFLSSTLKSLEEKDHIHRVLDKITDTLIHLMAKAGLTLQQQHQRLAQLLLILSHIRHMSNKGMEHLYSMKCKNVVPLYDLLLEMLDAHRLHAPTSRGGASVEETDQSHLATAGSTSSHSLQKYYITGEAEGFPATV
Summary of the method: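 Human cervical HeLa cells were treated for 8 hours, after which ERE-driven GFP induction was measured by fluorescence microscopy; increases over DMSO baseline defined activity.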

[2] = target: Estrogen receptor (Homo sapiens) (UniProt P03372); test: OT_ERa_GFPERaERE_0120: Odyssey Thera (OT) 2-hour HeLa Transcription Induction Assay for Estrogen Receptor (AID 2283382; active means hit-call score of the fitted dose curve at least 0.9, where 1 is the maximum)
Summary of the method: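 Cells (human cervical HeLa) receive compound, incubate 2 hours, then are imaged for fluorescent reporter induction. Images are quantified by high content analysis, and activity is fitted as gain of signal against DMSO.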

[3] = target: Retinoic acid receptor RXR-alpha (Homo sapiens) (UniProt P19793); test: OT_NURR1_NURR1RXRa_0480: Odyssey Thera (OT) 8-hour HEK293T Protein Complementation Assay for Nurr1/retinoid X receptor (RXR) (AID 2283385; active means hit-call score of the fitted dose curve at least 0.9, where 1 is the maximum)
Retinoic acid receptor RXR-alpha (Homo sapiens), sequence (P19793 whole entry, looked up, the tested form may be a part): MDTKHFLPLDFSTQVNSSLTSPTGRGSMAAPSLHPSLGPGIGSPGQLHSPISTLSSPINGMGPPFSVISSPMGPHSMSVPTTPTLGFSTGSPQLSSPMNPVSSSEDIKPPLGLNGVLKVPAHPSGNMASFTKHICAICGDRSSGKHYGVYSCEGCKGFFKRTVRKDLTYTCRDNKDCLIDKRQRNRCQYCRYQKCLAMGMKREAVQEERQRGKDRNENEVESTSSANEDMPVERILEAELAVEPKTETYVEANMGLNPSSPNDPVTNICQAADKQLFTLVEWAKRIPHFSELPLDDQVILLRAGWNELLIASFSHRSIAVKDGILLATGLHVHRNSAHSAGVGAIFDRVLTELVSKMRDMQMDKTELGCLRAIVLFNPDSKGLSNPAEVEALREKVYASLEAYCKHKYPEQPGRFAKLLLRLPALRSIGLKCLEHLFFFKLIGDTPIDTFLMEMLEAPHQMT
Summary of the method: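 Interaction of bait and prey reconstitutes a functional reporter, whose fluorescence was measured in HEK293T cells dosed with compound for 8 hours. Signal gain relative to DMSO defined the single endpoint.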

[4] = target: Retinoic acid receptor RXR-alpha (Homo sapiens) (UniProt P19793); test: OT_NURR1_NURR1RXRa_1440: Odyssey Thera (OT) 24-hour HEK293T Protein Complementation Assay for Nurr1/retinoid X receptor (RXR) (AID 2283386; active means hit-call score of the fitted dose curve at least 0.9, where 1 is the maximum)
Summary of the method: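 Steps: fragment-tagged Nurr1 and RXRα expressed in HEK293T; compounds added; after 24 h, complemented reporter quantified by fluorescence intensity; signal increase over DMSO fitted as the single endpoint.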

[5] = target: Peroxisome proliferator-activated receptor gamma (Homo sapiens) (UniProt P37231); test: OT_PPARg_PPARgSRC1_1440: Odyssey Thera (OT) 24-hour Protein-Complementation Assay for Peroxisome Proliferator-activated Receptor Gamma/ SRC-1 Co-activator (AID 2283388; active means hit-call score of the fitted dose curve at least 0.9, where 1 is the maximum)
Peroxisome proliferator-activated receptor gamma (Homo sapiens), sequence (P37231 whole entry, looked up, the tested form may be a part): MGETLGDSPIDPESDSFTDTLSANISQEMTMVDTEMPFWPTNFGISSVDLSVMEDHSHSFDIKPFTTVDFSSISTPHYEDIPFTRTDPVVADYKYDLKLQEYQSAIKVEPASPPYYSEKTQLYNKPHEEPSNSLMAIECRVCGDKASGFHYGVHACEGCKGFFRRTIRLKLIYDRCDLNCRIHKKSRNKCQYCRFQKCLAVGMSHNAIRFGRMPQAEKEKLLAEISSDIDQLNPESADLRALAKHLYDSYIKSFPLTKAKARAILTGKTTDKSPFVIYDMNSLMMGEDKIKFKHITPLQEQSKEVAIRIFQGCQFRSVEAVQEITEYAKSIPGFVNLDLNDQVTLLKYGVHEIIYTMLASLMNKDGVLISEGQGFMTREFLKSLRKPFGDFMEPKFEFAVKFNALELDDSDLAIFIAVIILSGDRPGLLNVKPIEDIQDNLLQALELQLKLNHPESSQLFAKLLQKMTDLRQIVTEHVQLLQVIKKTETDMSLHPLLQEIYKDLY
Summary of the method: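 HEK293T transiently transfected with PPARg/SRC-1 split-Venus YFP fusions 48 h before dosing, then treated 24 h at 37C. Fixed cells imaged; nuclear/cytoplasmic 488 nm fluorescence ratio, gain of signal versus DMSO.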

[6] = CEETOX_H295R_OHPREG: CeeTox H295R High-throughput Steroidogenesis Assay for OH-Pregnenolone (OHPREG) (AID 2283434); conditions: actives raise or lower the signal
Summary of the method: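 H295R, 10 uM forskolin pre-stim 48 h; test chemical 48 h, 0.1% DMSO final. MTBE extraction, reverse-phase C18 HPLC-ESI+ MS/MS of medium. Gain/loss vs DMSO; viability by MTT in same wells.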

[7] = CEETOX_H295R_OHPROG: CeeTox H295R High-throughput Steroidogenesis Assay for OH-Progesterone (OHPROG) (AID 2283435); conditions: actives raise or lower the signal;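 on AC50: human adrenal H295R cells primed 48 h with 10 µM forskolin; 17alpha-hydroxyprogesterone secreted into medium measured by HPLC-MS/MS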
Summary of the method: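 Steps: seed H295R cells and adhere overnight; stimulate with 10 uM forskolin for 48 h; replace with chemical-containing medium (0.1% DMSO) for 48 h; extract medium with MTBE; quantify 17alpha-hydroxyprogesterone by reverse-phase C18 HPLC-MS/MS against a 7-point curve.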

[8] = CEETOX_H295R_ESTRADIOL: CeeTox H295R High-throughput Steroidogenesis Assay for Estradiol (AID 2283440); conditions: actives raise or lower the signal;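 further: estradiol secreted into medium quantified by LC-MS/MS after dansyl derivatisation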
Summary of the method: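 H295R cells pre-stimulated 48 h with 10 uM forskolin, then exposed 48 h to chemical in 0.1% DMSO. Medium estradiol quantified by MTBE extraction, dansyl derivatisation and HPLC-MS/MS; bidirectional fit versus DMSO; MTT viability required >/=70%.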

[9] = CEETOX_H295R_ESTRONE: CeeTox H295R High-throughput Steroidogenesis Assay for Estrone (AID 2283441); conditions: actives raise or lower the signal
Summary of the method: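 Estrone secreted into medium quantified by LC-MS/MS after dansyl chloride derivatization, following 48 h chemical exposure (0.1% DMSO final) of forskolin-prestimulated (10 uM, 48 h) H295R cells; gain or loss fitted against DMSO; MTT viability in same wells.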

[10] = CEETOX_H295R_PROG: CeeTox H295R High-throughput Steroidogenesis Assay for Progesterone (PROG) (AID 2283442); conditions: actives raise or lower the signal;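 on AC50: human H295R adrenal cells primed with 10 µM forskolin before dosing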
Summary of the method: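 H295R adrenal cells prestimulated 48 h with 10 uM forskolin, then exposed 48 h to test chemical in 0.1% DMSO. Progesterone in medium quantified by HPLC-MS/MS after MTBE extraction; viability checked by MTT in same wells.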

[11] = read-out: Tumor necrosis factor receptor superfamily member 6 (Homo sapiens) (UniProt P25445); test: LTEA_HepaRG_FAS: Life Technologies and Expression Analysis (LTEA) Assay for Fas cell surface death receptor (FAS) using HepaRG (AID 2283447); conditions: mRNA level, 48 h; actives raise or lower the signal
Summary of the method: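 Differentiated HepaRG cells in serum-free induction medium were exposed 48 h to 8 half-log concentrations up to 100 uM in 0.5% DMSO, in duplicate. FAS mRNA was measured by qRT-PCR normalised to ACTB, GAPDH and POLR2A; bidirectional fit versus DMSO.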

[12] = read-out: Fatty acid synthase (Homo sapiens) (UniProt P49327); test: LTEA_HepaRG_FASN: Life Technologies and Expression Analysis (LTEA) Assay for Fatty Acid Synthase (FASN) using HepaRG (AID 2283448); conditions: mRNA level, 48 h; actives raise or lower the signal;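 on AC50: differentiated human HepaRG liver cells in serum-free induction medium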
Summary of the method: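 Cells were plated, cultured 48 h, switched to serum-free induction medium, then dosed in duplicate (max 100 uM, half-log dilutions, 0.5% DMSO) for 48 h. RNA was then isolated and FASN quantified by qRT-PCR.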

[13] = CEETOX_H295R_11DCORT: CeeTox H295R High-throughput Steroidogenesis Assay for 11-Deoxycortisol (11DCORT) (AID 2283432); conditions: actives raise or lower the signal;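 on AC50: 11-deoxycortisol secreted into the medium measured by LC-MS/MS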
Summary of the method: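 H295R cells prestimulated 48 h with 10 uM forskolin, then exposed 48 h to chemical in 0.1% DMSO. 11-Deoxycortisol in medium quantified by HPLC-MS/MS after MTBE extraction; bidirectional fit versus DMSO. MTT viability read in same wells.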

[14] = CEETOX_H295R_ANDR: CeeTox H295R High-throughput Steroidogenesis Assay for Androstenedione (ANDR) (AID 2283436); conditions: actives raise or lower the signal;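 further: human H295R adrenal cells exposed for 48 h with androstenedione measured in medium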
Summary of the method: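 48 h chemical exposure, H295R cells, DMEM/F12 + ITS+ and Nu-Serum. Medium androstenedione: MTBE extraction, C18 reverse-phase HPLC, ESI+ MS/MS. Fit bidirectional vs DMSO; MTT viability in same wells.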

[15] = CEETOX_H295R_CORTIC: CeeTox H295R High-throughput Steroidogenesis Assay for Corticosterone (CORTIC) (AID 2283437); conditions: actives raise or lower the signal;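 further: corticosterone secreted into medium quantified by mass spectrometry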;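 on AC50: human H295R adrenal cells prestimulated with forskolin before chemical exposure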
Summary of the method: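 48 h forskolin (10 uM) prestim, then 48 h chemical exposure, final DMSO 0.1%. Readout: corticosterone in medium by LC-MS/MS after MTBE extraction. Gain/loss fit vs DMSO; MTT viability in same wells.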

[16] = CEETOX_H295R_CORTISOL: CeeTox H295R High-throughput Steroidogenesis Assay for Cortisol (AID 2283438); conditions: actives raise or lower the signal
Summary of the method: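 Cortisol synthesis by H295R cells is measured 48 h after chemical dosing, following a 48 h stimulation with 10 uM forskolin. Hormone is extracted and quantified by HPLC-MS/MS, and activity is fitted bidirectionally against the DMSO control.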

[17] = CEETOX_H295R_DOC: CeeTox H295R High-throughput Steroidogenesis Assay for DOC (AID 2283439); conditions: actives raise or lower the signal
Summary of the method: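 Steps: seed H295R, adhere overnight; 10 uM forskolin 48 h; replace with chemical medium (0.1% DMSO) 48 h; collect medium, MTBE extraction, HPLC-MS/MS for DOC. Viability then checked by MTT; cytotoxic chemicals diluted until viability ≥70%.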

[18] = read-out: Cyclin D2 (CCND2), CCND2 (gene 894); test: LTEA_HepaRG_CCND2: Life Technologies and Expression Analysis (LTEA) Assay for Cyclin D2 (CCND2) using HepaRG (AID 2283449); conditions: mRNA level, 48 h; actives raise or lower the signal;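 further: CCND2 transcript measured by TaqMan qRT-PCR and normalised to three housekeeping genes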
Summary of the method: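 HepaRG, 48 h dosing, 8-pt half-log curve from 100 uM, 0.5% DMSO; duplicate wells. Readout: CCND2 transcript by microfluidic qRT-PCR, housekeeping-normalised; bidirectional fit vs DMSO baseline.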

[19] = target: Peroxisome proliferator-activated receptor gamma (Homo sapiens) (UniProt P37231); test: OT_PPARg_PPARgSRC1_0480: Odyssey Thera (OT) 8-hour Protein-Complementation Assay for Peroxisome Proliferator-activated Receptor Gamma / SRC-1 Co-activator (AID 2283387; active means hit-call score of the fitted dose curve at least 0.9, where 1 is the maximum)
Summary of the method: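 HEK293T transiently transfected with PPARg and SRC-1 fused to Venus YFP fragments, compounds 8 h at 37C. Fixed, Draq5-stained cells imaged; nuclear/cytoplasmic 488 nm fluorescence ratio over at least 350 cells per image; gain fitted versus DMSO.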

Measured: AC50

Fatty acid synthase (Homo sapiens), sequence (P49327 whole entry, looked up): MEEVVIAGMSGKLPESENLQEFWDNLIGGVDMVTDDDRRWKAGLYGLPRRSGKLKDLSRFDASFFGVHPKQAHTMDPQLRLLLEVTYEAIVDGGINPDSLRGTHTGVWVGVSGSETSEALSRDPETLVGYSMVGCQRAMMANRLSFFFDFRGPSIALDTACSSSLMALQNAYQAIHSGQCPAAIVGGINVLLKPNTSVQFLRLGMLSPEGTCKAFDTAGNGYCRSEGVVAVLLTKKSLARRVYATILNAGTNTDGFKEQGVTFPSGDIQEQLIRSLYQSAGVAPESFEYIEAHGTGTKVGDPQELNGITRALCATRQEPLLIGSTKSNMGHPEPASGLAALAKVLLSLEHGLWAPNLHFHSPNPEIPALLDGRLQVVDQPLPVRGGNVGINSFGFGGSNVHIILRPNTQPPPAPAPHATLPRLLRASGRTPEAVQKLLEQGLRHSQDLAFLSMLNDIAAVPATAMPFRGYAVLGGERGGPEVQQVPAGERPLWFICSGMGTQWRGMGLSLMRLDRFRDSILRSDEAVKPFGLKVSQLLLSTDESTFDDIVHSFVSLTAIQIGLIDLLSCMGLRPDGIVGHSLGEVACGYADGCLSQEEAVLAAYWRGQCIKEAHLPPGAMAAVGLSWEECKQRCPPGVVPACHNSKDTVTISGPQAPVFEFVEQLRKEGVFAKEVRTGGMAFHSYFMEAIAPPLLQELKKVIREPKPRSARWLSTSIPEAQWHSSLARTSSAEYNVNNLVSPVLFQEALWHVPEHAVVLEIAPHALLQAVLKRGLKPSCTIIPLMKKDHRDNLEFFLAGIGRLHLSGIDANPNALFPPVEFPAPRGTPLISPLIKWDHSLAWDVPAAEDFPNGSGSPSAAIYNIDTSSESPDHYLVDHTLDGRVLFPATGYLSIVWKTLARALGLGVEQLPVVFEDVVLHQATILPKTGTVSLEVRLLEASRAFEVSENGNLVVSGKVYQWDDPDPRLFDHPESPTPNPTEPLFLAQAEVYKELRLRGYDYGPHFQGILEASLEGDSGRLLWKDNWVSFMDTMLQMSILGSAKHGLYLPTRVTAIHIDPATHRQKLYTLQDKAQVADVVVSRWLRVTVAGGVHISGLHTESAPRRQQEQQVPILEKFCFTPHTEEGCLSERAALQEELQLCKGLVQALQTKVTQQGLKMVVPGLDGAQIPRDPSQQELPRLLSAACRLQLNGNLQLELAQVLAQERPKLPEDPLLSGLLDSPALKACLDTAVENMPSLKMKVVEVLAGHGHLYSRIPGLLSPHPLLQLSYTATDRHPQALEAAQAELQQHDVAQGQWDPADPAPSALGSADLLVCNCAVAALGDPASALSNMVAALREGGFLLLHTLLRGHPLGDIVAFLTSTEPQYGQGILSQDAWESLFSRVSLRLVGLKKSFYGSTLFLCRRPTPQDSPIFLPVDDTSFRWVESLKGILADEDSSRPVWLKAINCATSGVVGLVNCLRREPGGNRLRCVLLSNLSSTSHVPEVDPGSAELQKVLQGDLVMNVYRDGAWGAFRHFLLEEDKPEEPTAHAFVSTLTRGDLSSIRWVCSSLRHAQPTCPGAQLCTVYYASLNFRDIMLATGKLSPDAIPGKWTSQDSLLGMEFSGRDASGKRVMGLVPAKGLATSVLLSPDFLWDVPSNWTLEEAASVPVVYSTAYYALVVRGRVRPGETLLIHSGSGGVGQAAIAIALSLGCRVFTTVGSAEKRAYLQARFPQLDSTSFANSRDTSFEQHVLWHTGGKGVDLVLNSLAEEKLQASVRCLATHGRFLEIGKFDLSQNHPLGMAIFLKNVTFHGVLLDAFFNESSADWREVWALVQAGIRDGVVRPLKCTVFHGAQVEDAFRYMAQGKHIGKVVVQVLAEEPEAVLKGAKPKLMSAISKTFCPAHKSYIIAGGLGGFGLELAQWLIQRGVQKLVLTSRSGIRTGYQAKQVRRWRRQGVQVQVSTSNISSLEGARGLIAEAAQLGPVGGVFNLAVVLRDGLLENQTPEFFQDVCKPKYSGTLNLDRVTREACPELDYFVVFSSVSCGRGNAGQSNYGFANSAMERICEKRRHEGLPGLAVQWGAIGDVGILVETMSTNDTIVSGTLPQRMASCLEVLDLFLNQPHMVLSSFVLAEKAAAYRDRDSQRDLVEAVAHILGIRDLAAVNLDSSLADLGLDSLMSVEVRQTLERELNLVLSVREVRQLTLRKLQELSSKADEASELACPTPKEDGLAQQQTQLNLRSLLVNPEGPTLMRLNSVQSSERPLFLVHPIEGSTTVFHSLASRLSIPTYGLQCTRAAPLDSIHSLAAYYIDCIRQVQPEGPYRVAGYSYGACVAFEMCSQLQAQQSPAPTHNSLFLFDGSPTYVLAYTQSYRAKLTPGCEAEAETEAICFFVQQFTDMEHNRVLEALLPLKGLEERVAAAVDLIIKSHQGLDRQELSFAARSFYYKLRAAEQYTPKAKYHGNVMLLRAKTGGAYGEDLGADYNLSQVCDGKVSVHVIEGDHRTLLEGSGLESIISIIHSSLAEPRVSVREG

Nc1ccc2ccccc2c1
inactive: [1] | [2] | [3] | [4] | [5] | [6] | [8] | [9] | [11]
active: [7] 13.9 µM | [10] 13.8 µM | [12] 10.6 µM

ClC(Cl)=C(c1ccc(Cl)cc1)c1ccccc1Cl
inactive: [13] | [6] | [7] | [14] | [15] | [16] | [17] | [8] | [9] | [10]

Nc1ccc([N+](=O)[O-])cc1Cl
inactive: [13] | [6] | [7] | [14] | [15] | [16] | [17] | [10]

CCOC(=O)c1ccccc1C(=O)OCC
inactive: [1] | [2] | [3] | [4] | [5] | [11] | [12] | [18]

CCOC(=O)c1ccccc1N
inactive: [1] | [2] | [4] | [19] | [5]

CCOS(=O)(=O)OCC
inactive: [1] | [2] | [4] | [5] | [11] | [12] | [18]

O=c1ssc(Cl)c1Cl
inactive: [1] | [2] | [5]

CC1(C)CN=C(NN=C(/C=C/c2ccc(C(F)(F)F)cc2)/C=C/c2ccc(C(F)(F)F)cc2)NC1
inactive: [1] | [2] | [5]

Cc1ccc(O)cc1C
not listed: [5] | [13] | [14] | [15] | [16] | [17] | [19]
inactive: all other assays above

O=C(O)C(Cl)Cl
inactive: [1] | [2] | [3] | [4] | [5] | [11] | [12] | [18]

O=P1(N(CCCl)CCCl)NCCCO1 (stereo not given)
inactive: [1] | [2] | [3] | [4] | [5] | [11] | [12] | [18]

Oc1ccc(I)cc1
inactive: [13] | [6] | [15] | [16] | [17] | [8] | [9]
active: [7] 18.6 µM | [10] 17 µM

CCOP(=S)(OCC)SCn1nnc2ccccc2c1=O
active: [7] 10 µM | [10] 8.4 µM
inactive: [13] | [6] | [15] | [16] | [17] | [8] | [9]

O=[N+]([O-])c1ccccc1
inactive: [1] | [2] | [3] | [4] | [5] | [12] | [18]

CCOP(=S)(Oc1ccc([N+](=O)[O-])cc1)c1ccccc1 (stereo not given)
active: [1] 12.7 µM | [2] 18.4 µM | [7] 0.404 µM | [10] 0.786 µM
not listed: [13] | [14] | [15] | [16] | [17] | [19]
inactive: all other assays above

CCCCOCCOP(=O)(OCCOCCCC)OCCOCCCC
not listed: [11] | [12] | [14] | [18] | [19]
inactive: all other assays above

N#Cc1c(-c2ccc(Cl)cc2)[nH]c(C(F)(F)F)c1Br
inactive: [6] | [14] | [8] | [9] | [10]
active: [13] 0.37 µM | [7] 0.282 µM | [15] 0.291 µM | [16] 0.645 µM | [17] 0.253 µM

O=C(O)CF
inactive: [1] | [2] | [3] | [5]

COP(N)(=S)OC
inactive: [13] | [6] | [7] | [14] | [15] | [16] | [17] | [10]

c1ccc2c(c1)sc1ccccc12
inactive: [1] | [2] | [19] | [5]

CC(Cc1ccc(OCC(=O)O)cc1)NCC(O)c1csc(C(F)(F)F)n1 (stereo not given)
inactive: [1] | [2] | [3] | [4] | [5] | [11] | [12] | [18]
